The record followed here is PubChem BioAssay.

A word on the AC50: it is the midpoint of the concentration-response curve, whichever way the signal moves.

Inconclusive results are not listed. Active and inactive are the calls of the source. Cut-off not given; nearly all actives show AC50 up to about 26 µM.

A short description of this assay: JHH-DIPG-1 glioma cell viability, MIPE5.0 library, CellTiter-Glo luminescence, qHTS (AID 1347067).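 Further: cells exposed to compound for 48 hours before readout.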 The note with it: JHH-DIPG-1 glioma viability, CellTiter-Glo ATP luminescence.
Consider `O=C1OC2(CCC(C(=O)Nc3ccn(-c4ccccc4F)n3)CC2)c2cnccc21` (stereo not given), for which the compound was classed as inactive.
`O=C(Nc1ccc2c(c1)CCN(Cc1ncn[nH]1)C2)c1ccccc1-c1ccc(C(F)(F)F)cc1`: the compound was called inactive.
With `Cn1nccc1Nc1nccc(-c2cc3c(s2)C(C)(C)N(CCN2CCOCC2)C3=O)n1`, the AC50 is 2.09 µM (active).
As to `CCCCCCCCCCCCCCCCOCCCOP(=O)(O)COC(CO)Cn1ccc(N)nc1=O` (stereo not given), the outcome was inactive.
For the compound `CNc1nc(C)nc(N[C@H]2CCC[C@@H](C(=O)NCc3ccc(C#N)cc3C(F)(F)F)C2)n1`, the compound was classed as inactive.
As for `CCOc1cc(C(=O)N2CCC(N3CCN(C)CC3)CC2)ccc1Nc1ncc2c(n1)N(C1CCCC1)c1ccccc1C(=O)N2C`, the AC50 is 26.3 µM (active).
As to `COCCNc1cc(NC(=O)N2CCCc3cc(CN4CCN(C)CC4=O)c(C=O)nc32)ncc1C#N`, the call was inactive.
Turning to `CCC(CC)CC1(C(=O)Nc2ccccc2SC(=O)C(C)C)CCCCC1`, the call was inactive.
Regarding `CCO[C@@H]1OC(=O)C[C@@H]1NC(=O)[C@@H]1CCCN2C(=O)CC[C@H](NC(=O)c3nccc4ccccc34)C(=O)N12`, the result was inactive.
Regarding `FC(F)(F)c1ccc(CNc2ccc(Cc3c[nH]c4ncccc34)cn2)cc1`, the AC50 is 18.6 µM (active).
For the compound `CN[C@@H](C)C(=O)N[C@H](C(=O)N1CCC[C@H]1c1nc(C(=O)c2ccc(F)cc2)cs1)C1CCCCC1`, the compound was classed as inactive.
`CN1CCN(C(=O)[C@H]2[C@@H](C(=O)O)[C@H]3CC[C@@H]2O3)CC1`: the call was inactive.
`N[C@@H](CCC(=O)O)C(=O)N[C@@H](Cc1c[nH]c2ccccc12)C(=O)O`: the compound was classed as inactive.
As for `COCCNCc1ccc(-c2cc3nccc(Oc4ccc(NC(=S)NC(=O)Cc5ccc(F)cc5)cc4F)c3s2)nc1`, the AC50 is 7.42 µM (active).
On to `CCCS(=O)(=O)c1nc(NC2CC2)cc(-c2ccc3c(ccn3C3CC(C)(C)NC(C)(C)C3)c2)n1`, for which the AC50 was 2.78 µM (active).
For `CC[C@@H](Oc1cccc(CN(CCCOc2ccc(OC)cc2)c2nc3ccccc3o2)c1)C(=O)O`, the compound was classed as inactive.
With `C=CC(=O)N1CCC[C@H](n2c(=O)n(-c3ccc(Oc4ccccc4)cc3)c3c(N)ncnc32)C1`, the AC50 was 0.742 µM (active).
For the compound `O=C(Nc1cccc(Cl)c1)Nc1ncc(CCNc2ncnc3ccsc23)s1`, the AC50 was 16.6 µM (active).
Consider `Cc1ccc(-c2nn(C(C)(C)CNC(=O)c3ccncc3)c3ncnc(N)c23)cc1`, for which the AC50 was 13.2 µM (active).
As to `N=C(N)c1ccc2nc(-c3cc(CC(=O)N[C@@H](CC(=O)O)C(=O)O)cc(-c4cc(S(N)(=O)=O)ccc4O)c3O)[nH]c2c1`, the call was inactive.
